Measured values from PubChem BioAssay (NCATS).
Records with an inconclusive call do not appear. Calls of active or inactive are those of the source. Calls come from the whole dose curve; as a rule, active = well fitted inhibition curve with a large enough effect; inconclusive = small, poorly fitted or top-dose-only effect; inactive = flat fitted curve, though single readings scatter.

Columns and labels:
[1] = qHTS profiling for inhibitors of Plasmodium falciparum proliferation (AID 504749);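 for activity, negative = inhibition: 0% = DMSO vehicle and full inhibition = artemisinin control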; for all read-outs here: nearly all actives have a fitted effect of over 60% in size; conditions: P. falciparum in erythrocytes, SYBR Green DNA, 72 h; for activity, negative = inhibition: at 28.7 µM (top of the series)
Procedure, shortened: (§1)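 Readout was DNA-dye fluorescence from lysed cultures, ex 485/em 535 nm. Parasitized red cells had grown 72 h with compound; data scaled between 0.29 uM artemisinin and DMSO wells and corrected using vehicle-only plates.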

3D7 = test: as above; conditions: P. falciparum in erythrocytes, SYBR Green DNA, 72 h; series mostly up to 28.7 µM
Procedure, shortened: as §1

7G8 = test: as above; conditions: P. falciparum in erythrocytes, SYBR Green DNA, 72 h; series mostly up to 28.7 µM
Procedure, shortened: as §1

AA1029 = test: as above; conditions: P. falciparum in erythrocytes, SYBR Green DNA, 72 h; series mostly up to 28.7 µM
Procedure, shortened: as §1

AS120 = test: as above; conditions: P. falciparum in erythrocytes, SYBR Green DNA, 72 h; series mostly up to 28.7 µM
Procedure, shortened: as §1

ATS189 = test: as above; conditions: P. falciparum in erythrocytes, SYBR Green DNA, 72 h; series mostly up to 28.7 µM
Procedure, shortened: as §1

ATS95 = test: as above; conditions: P. falciparum in erythrocytes, SYBR Green DNA, 72 h; series mostly up to 28.7 µM
Procedure, shortened: as §1

C2A = test: as above; conditions: P. falciparum in erythrocytes, SYBR Green DNA, 72 h; series mostly up to 28.7 µM
Procedure, shortened: as §1

CP185 = test: as above; conditions: P. falciparum in erythrocytes, SYBR Green DNA, 72 h; series mostly up to 28.7 µM
Procedure, shortened: as §1

CP191 = test: as above; conditions: P. falciparum in erythrocytes, SYBR Green DNA, 72 h; series mostly up to 28.7 µM
Procedure, shortened: as §1

CP192 = test: as above; conditions: P. falciparum in erythrocytes, SYBR Green DNA, 72 h; series mostly up to 28.7 µM
Procedure, shortened: as §1

CP194 = test: as above; conditions: P. falciparum in erythrocytes, SYBR Green DNA, 72 h; series mostly up to 28.7 µM
Procedure, shortened: as §1
Potency is the fitted concentration of half-maximal effect.

F[Si-2](F)(F)(F)(F)F
inactive: activity, negative = inhibition ([1]; parasite line A) 3.4% | activity, negative = inhibition ([1]; parasite line B) 19.2% | Potency (3D7) | Potency (7G8) | Potency (AA1029) | Potency (AS120) | Potency (ATS189) | Potency (ATS95) | Potency (C2A) | Potency (CP185) | Potency (CP191) | Potency (CP192) | Potency (CP194)

Cc1cccc(C)c1NC(=O)C1CCCCN1C (stereo not drawn)
inactive: activity, negative = inhibition ([1]; parasite line A) -4.61% | activity, negative = inhibition ([1]; parasite line B) -9.47% | Potency (3D7) | Potency (7G8) | Potency (AA1029) | Potency (AS120) | Potency (ATS189) | Potency (ATS95) | Potency (C2A) | Potency (CP185) | Potency (CP191) | Potency (CP192) | Potency (CP194)

ClC(Cl)Cl
inactive: activity, negative = inhibition ([1]; parasite line A) 5.74% | activity, negative = inhibition ([1]; parasite line B) 10.9% | Potency (3D7) | Potency (7G8) | Potency (AA1029) | Potency (AS120) | Potency (ATS189) | Potency (ATS95) | Potency (C2A) | Potency (CP185) | Potency (CP191) | Potency (CP192) | Potency (CP194)

O=C(O)C1=C(CSc2nnnn2CS(=O)(=O)O)CS[C@@H]2[C@H](NC(=O)[C@H](O)c3ccccc3)C(=O)N12
inactive: activity, negative = inhibition ([1]; parasite line A) -7.54% | activity, negative = inhibition ([1]; parasite line B) 1.69% | Potency (3D7) | Potency (7G8) | Potency (AA1029) | Potency (AS120) | Potency (ATS189) | Potency (ATS95) | Potency (C2A) | Potency (CP185) | Potency (CP191) | Potency (CP192) | Potency (CP194)

CC1CCCCN1CCCOC(=O)c1ccccc1 (stereo not drawn)
inactive: activity, negative = inhibition ([1]; parasite line A) 3.84% | activity, negative = inhibition ([1]; parasite line B) 9.27% | Potency (3D7) | Potency (7G8) | Potency (AA1029) | Potency (AS120) | Potency (ATS189) | Potency (ATS95) | Potency (C2A) | Potency (CP185) | Potency (CP191) | Potency (CP192) | Potency (CP194)

CN(C)C=Nc1c(I)cc(I)c(CCC(=O)O)c1I
inactive: activity, negative = inhibition ([1]; parasite line A) 0.723% | activity, negative = inhibition ([1]; parasite line B) 1.95% | Potency (3D7) | Potency (7G8) | Potency (AA1029) | Potency (AS120) | Potency (ATS189) | Potency (ATS95) | Potency (C2A) | Potency (CP185) | Potency (CP191) | Potency (CP192) | Potency (CP194)

NC(=O)C1c2ccccc2CCc2ccccc21
inactive: activity, negative = inhibition ([1]; parasite line A) -4.87% | activity, negative = inhibition ([1]; parasite line B) 8.64% | Potency (3D7) | Potency (7G8) | Potency (AA1029) | Potency (AS120) | Potency (ATS189) | Potency (ATS95) | Potency (C2A) | Potency (CP185) | Potency (CP191) | Potency (CP192) | Potency (CP194)

CN1CCC(OC(=O)C(Oc2ccc(Cl)cc2)Oc2ccc(Cl)cc2)CC1
inactive: activity, negative = inhibition ([1]; parasite line A) 7.76% | activity, negative = inhibition ([1]; parasite line B) -8.26% | Potency (3D7) | Potency (7G8) | Potency (AA1029) | Potency (AS120) | Potency (ATS189) | Potency (ATS95) | Potency (C2A) | Potency (CP185) | Potency (CP191) | Potency (CP192) | Potency (CP194)

CN=C1C=CC(=C(c2ccc(N(C)C)cc2)c2ccc(N(C)C)cc2)C=C1
active: Potency ([1]; parasite line A) 562 nM | Potency ([1]; parasite line B) 398 nM | Potency (3D7) 708 nM | Potency (7G8) 282 nM | Potency (AA1029) 708 nM | Potency (AS120) 1000 nM | Potency (ATS189) 447 nM | Potency (ATS95) 1120 nM | Potency (C2A) 447 nM | Potency (CP185) 447 nM | Potency (CP191) 282 nM | Potency (CP192) 849 nM | Potency (CP194) 953 nM

Cc1ncc(COP(=O)(O)O)c(CN)c1O
inactive: activity, negative = inhibition ([1]; parasite line A) -3.16% | activity, negative = inhibition ([1]; parasite line B) 3.16% | Potency (3D7) | Potency (7G8) | Potency (AA1029) | Potency (AS120) | Potency (ATS189) | Potency (ATS95) | Potency (C2A) | Potency (CP185) | Potency (CP191) | Potency (CP192) | Potency (CP194)

OCCCNc1ccccc1
inactive: activity, negative = inhibition ([1]; parasite line A) 8.17% | activity, negative = inhibition ([1]; parasite line B) 6.74% | Potency (3D7) | Potency (7G8) | Potency (AA1029) | Potency (AS120) | Potency (ATS189) | Potency (ATS95) | Potency (C2A) | Potency (CP185) | Potency (CP191) | Potency (CP192) | Potency (CP194)

CC1(C)S[C@@H]2[C@H](NC(=O)C3(N)CCCCC3)C(=O)N2[C@H]1C(=O)O
inactive: activity, negative = inhibition ([1]; parasite line A) 1.02% | activity, negative = inhibition ([1]; parasite line B) 10.4% | Potency (3D7) | Potency (7G8) | Potency (AA1029) | Potency (AS120) | Potency (ATS189) | Potency (ATS95) | Potency (C2A) | Potency (CP185) | Potency (CP191) | Potency (CP192) | Potency (CP194)

FC(F)OC(Cl)C(F)(F)F (stereo not drawn)
inactive: activity, negative = inhibition ([1]; parasite line A) 2.2% | activity, negative = inhibition ([1]; parasite line B) 13% | Potency (3D7) | Potency (7G8) | Potency (AA1029) | Potency (AS120) | Potency (ATS189) | Potency (ATS95) | Potency (C2A) | Potency (CP185) | Potency (CP191) | Potency (CP192) | Potency (CP194)

Cc1ccc(C(C)(C)c2ccc(C)cc2)cc1
inactive: activity, negative = inhibition ([1]; parasite line A) 2.11% | activity, negative = inhibition ([1]; parasite line B) -1.44% | Potency (3D7) | Potency (7G8) | Potency (AA1029) | Potency (AS120) | Potency (ATS189) | Potency (ATS95) | Potency (C2A) | Potency (CP185) | Potency (CP191) | Potency (CP192) | Potency (CP194)

OCl
inactive: activity, negative = inhibition ([1]; parasite line A) 10.5% | activity, negative = inhibition ([1]; parasite line B) 2% | Potency (3D7) | Potency (7G8) | Potency (AA1029) | Potency (AS120) | Potency (ATS189) | Potency (ATS95) | Potency (C2A) | Potency (CP185) | Potency (CP191) | Potency (CP192) | Potency (CP194)

CC(C)[C@H](N)C(=O)OCC(CO)OCn1cnc2c(=O)[nH]c(N)nc21 (stereo partly drawn)
inactive: activity, negative = inhibition ([1]; parasite line A) 14.7% | activity, negative = inhibition ([1]; parasite line B) 6.07% | Potency (3D7) | Potency (7G8) | Potency (AA1029) | Potency (AS120) | Potency (ATS189) | Potency (ATS95) | Potency (C2A) | Potency (CP185) | Potency (CP191) | Potency (CP192) | Potency (CP194)
